Drawing on the supplement of paper PMC10681739, this text covers ETS1 binding intensity for 63 sequences.

Over roughly 4,100 sequences, “arbitrary fluorescence units” has its median near 780; the highest 2% begin near 22,000. The sample holds the highest values, similar sequences and a random draw of the others, so the mix is not that of the screen.

In the experiment the target is T1, ETS1 (UniProt P14921).
T1 sequence: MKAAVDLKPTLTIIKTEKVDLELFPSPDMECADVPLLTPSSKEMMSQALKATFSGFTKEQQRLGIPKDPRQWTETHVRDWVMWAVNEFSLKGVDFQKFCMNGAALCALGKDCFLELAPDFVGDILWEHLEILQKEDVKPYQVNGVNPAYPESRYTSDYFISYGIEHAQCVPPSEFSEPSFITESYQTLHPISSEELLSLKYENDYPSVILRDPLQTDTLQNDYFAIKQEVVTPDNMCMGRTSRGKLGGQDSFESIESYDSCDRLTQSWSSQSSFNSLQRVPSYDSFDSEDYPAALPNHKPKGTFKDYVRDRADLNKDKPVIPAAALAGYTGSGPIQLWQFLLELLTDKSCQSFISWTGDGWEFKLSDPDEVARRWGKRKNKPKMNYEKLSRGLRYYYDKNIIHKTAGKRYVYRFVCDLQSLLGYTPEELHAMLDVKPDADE
Description: ETS1 binding intensity (PBM fluorescence), ETS1 alone (arbitrary fluorescence units); higher = stronger binding. Conditions: ETS1 concentration 1 nM; RUNX1 concentration 0 nM. Here is the method:
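gcPBM on 36-bp genomic-derived probes (partner site mutated) containing one ETS1 site and no RUNX1 site. Recombinant human ETS1 (1 nM) was incubated alone or with RUNX1 (25 nM) and detected by anti-ETS1 antibody fluorescence. Values are medians over 4 replicate spots (not normalised). The probes sit in constant array flanks that are not printed.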
Turning to AGTTTTCCGTCGGGCTCCCAGTGACGCCGAAGAGGT, the ETS1 binding intensity was determined as 2580.

In the case of GCGCAAAGCCGGAAGGAGGGGTTTGGGGCTGGGGAG, the ETS1 binding intensity was 4130.

Consider TCCCTCCTCCGCTCAGACCCACTTCCTGTCTGCTTC, for which the ETS1 binding intensity amounted to 8330.

The sequence CTTCCTTCCCTTCCTTCTGCTCCCTCCCAGAGCCGC showed an ETS1 binding intensity of 852.

Sequence CCCACTTCCTGTCTGCTTCCCTCCTCCGCTCAGACC had an ETS1 binding intensity of 28400.

On to TAGGGGCTGAGGGTCCGGGCGGAAGTGGGGCAGGCG, for which the ETS1 binding intensity came to 2500.

For the sequence CCGGTCGGGGCTGCAGCCGCTTCCGGAGCCGCGGGC, the ETS1 binding intensity was found to be 3060.

Sequence CTGCACTTCCGGTCAGGCGGTCGGGCTGAGGGGCCC showed an ETS1 binding intensity of 36600.

Sequence ATGGATGGGGTTGCTTGCGTGAGGAAATACTTGATG yielded an ETS1 binding intensity of 524.

Regarding CCCAATTTCCTTTGCTCTGCTGTCTGCCAACCCCAA, the ETS1 binding intensity turned out to be 3560.

Sequence GCAGATATCACAGACTCTCTCCTTTCCTGCTGAATA yielded an ETS1 binding intensity of 546.

For TGACTTCCGGTCCGTAGTGGGGCCTTCGGTGGGAGT, the ETS1 binding intensity is 35800.

Sequence CTGCAGCGGGGATCCTTGGGGCCCTTCCGGTCGGTG showed an ETS1 binding intensity of 2190.

Turning to GCTCGCAGCCCCAAGAGGTGGCCTTCGGTTCCGGGG, the ETS1 binding intensity is 382.

As to TTGTGGACGCGGATTTGGGGGCGGGTATCCGGGCCT, the ETS1 binding intensity stood at 564.

GGTCACTTCGGCCCAGAGGCCCGCTCTTCCGCTGAG: the ETS1 binding intensity was determined as 564.

On to CAGGGATTCCGGCTGAGTGCGGCCCCCTCAGCCTCC, for which the ETS1 binding intensity came to 606.

Sequence GTGGCTGTCGTTGAACTGACTCTCGGGTTTCCGCTC yielded an ETS1 binding intensity of 606.

Regarding GAGCCTGTTGCTTCCGGTTCAGAGCCCACGTGCTGG, the ETS1 binding intensity turned out to be 22200.

TGGAAGAGCCCCACGACATGTGCTTCCTGCGTGCTG displayed an ETS1 binding intensity of 596.

CTAGCTGTGGACAGGAAACGAGTGGATTTTGTGATC came in with an ETS1 binding intensity of 3740.

Consider CCGTACTTCCGCTTTACTCAGATTTTGGACCTCGGG, for which the ETS1 binding intensity was found to be 30200.

The sequence CCGGGACCTCGGCTTGGGCTCACGGCCACTTCCGAC yielded an ETS1 binding intensity of 393.

CTCAGCGGCAGCAAGCCCCACCCCGGAAGTCGGCTG yielded an ETS1 binding intensity of 1590.

As for GATGACTTCCTCAGTTCAGGGCTATGTACGGGGGAG, the ETS1 binding intensity turned out to be 4670.

Sequence CCGCTTCCGGCCTTCGCCCGGCTTAGCCGCGTCGCA came in with an ETS1 binding intensity of 34700.

GGCCTCGCGGCGTCTCTGCTGCTTCCGCCTTCCCGG showed an ETS1 binding intensity of 854.

GCCCGGCTTAGCCGCGTCGCGGAAGTCCGCTCTCTG returned an ETS1 binding intensity of 397.

On to CCTCTGCCCAACCCCAATTTTCCCTTCCTCCGCCTT, for which the ETS1 binding intensity is 543.

Turning to CTTTTTGATTTCCTCAAGCATCCCAGAAATACACAG, the ETS1 binding intensity worked out at 2020.

In the case of GCCCACGCCGCTGGGAGGTGAGACTGAAGGAAGCAC, the ETS1 binding intensity came to 402.

ACGGAGCTGTAGTTTAACGTTTCCGGTTAGTGGCTA registered an ETS1 binding intensity of 9670.

As for GCCCACTTCCTGCCGTAAGAGAAATCCACTAACACA, the ETS1 binding intensity was 33800.

In turn, GACGCAGCCCCAGAGCGATTCGCGTCCCGGAAGCGG yielded an ETS1 binding intensity of 491.

The sequence TCCAGCGCCGCTGGGCCAACGAGAGCGCTTCCGGCC displayed an ETS1 binding intensity of 1740.

With CCGAGCGCACCAGCTCCCGCGCGTGGTTCCGCCGCT, the ETS1 binding intensity is 324.

In turn, CCAACGAGCACTTCCGCTTCCCGAAGCTCCAGCGGC yielded an ETS1 binding intensity of 27700.

GCGAGAGGGAGGAAGTGACTCACCAACCCCAACAAA showed an ETS1 binding intensity of 2690.

TCCCAGTTTATGGGAAGGGTTGAGGGAAGTGAGGGG: the ETS1 binding intensity was found to be 531.

The sequence TGTCTCATTTCCTGTAGGTAACAGGCACCAAAATAG displayed an ETS1 binding intensity of 26500.

For the sequence GGATCGGCCTGAGGTGTGTCTCATTTCCTGTAGGTA, the ETS1 binding intensity worked out at 2130.

GTGACGTGGCTGTAGGTCTCATTTCCTGCACGGCCT yielded an ETS1 binding intensity of 2060.

TGCTCCACTCGGAAGTGGTGCCGAAGCTCTTCGATG: the ETS1 binding intensity was 905.

For the sequence CTGCCAGAGCACACAGTTTGCACTTCCGGGGCGGGC, the ETS1 binding intensity turned out to be 2710.

Turning to CCGCCGACACACTTCCGGCGGCCACCAGAGGGTATT, the ETS1 binding intensity came to 21200.

Consider GCCACACTTCCGGCGGGGCTGCGACTGCAGAGGGGC, for which the ETS1 binding intensity is 38700.

Consider CAAGAGCCGGAAGTCCCTTGTGCCGTAGTCCTTCCC, for which the ETS1 binding intensity turned out to be 9220.

CAGCATGAGGGTGCACACACCGCTTCCTTAGAGGTT yielded an ETS1 binding intensity of 757.

Consider GTGATAAGAACGACAGGCCACTTCCCAAAGATCAAA, for which the ETS1 binding intensity came out at 531.

With TTTCACTTCCGGCATGTTTTTCACCTACAGGGATAT, the ETS1 binding intensity was 35500.

The sequence AGCTTCCGAGTCTGTTGTGGAGTGGGAACAGCGACT displayed an ETS1 binding intensity of 2510.

Regarding GCCTGCGCTCTTTCCGGTAGCCAGAGCCTCGTCTAA, the ETS1 binding intensity amounted to 8280.

CGCCGAACTTCCGGCAGTAAATTCCGTGGATTCCCG had an ETS1 binding intensity of 27100.

The sequence CGTCCCCGAAAAGCCGCGGCAGAAACTTCCGGCGGT showed an ETS1 binding intensity of 3130.

TGCCGCCTGCAGCACCCTCCCCATTTCCTGGCTGTA: the ETS1 binding intensity amounted to 1190.

As for GCACGTGTTTCCTGGGGCTGCACCCCAGCACCACAC, the ETS1 binding intensity turned out to be 2380.

Regarding CGTTTCCTGTGGCTGCAGCTCTCCCCACGCACACAC, the ETS1 binding intensity stood at 23800.

Regarding ACCCACTTCCTGTTAGAGCATCTTTGCAACCCCAGG, the ETS1 binding intensity stood at 30200.

The sequence TGTTGCCACTGTTAGACTAGAGAGCATCCTGTTGTT registered an ETS1 binding intensity of 851.

TTTCTTCCTGTTTGCATCACCCCAAATCCACTATCA yielded an ETS1 binding intensity of 16900.

TACGCACACGCTTCGGGATCCTTCCGCTCCGGGTTA gave an ETS1 binding intensity of 644.

In turn, CTCCCACGCTCCCCTTCCGGCCCCGCTGCGCTGTGA yielded an ETS1 binding intensity of 3160.

GGTCACGTGTCCACGGGGACCGGAAGTGGCGCCCGG came in with an ETS1 binding intensity of 14400.
